# From article PMC5540273 (PLoS ONE, 2017)
# Experiments:
# Details in all cases: concentration: 1 μM, replicates: in singlicate; n = 1
# [1] = tested on: EIF2AK1
# [2] = tested on: EPHA1
# [3] = tested on: EPHA2
# [4] = tested on: EPHA3
# [5] = tested on: EPHA4
# [6] = tested on: EPHA5
# [7] = tested on: EPHA6
# [8] = tested on: EPHA7
# [9] = tested on: EPHA8
# [10] = tested on: EPHB1
# 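Further: KINOMEscan kinase panel screen.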
Structure (SMILES),%Inh [1],%Inh [2],%Inh [3],%Inh [4],%Inh [5],%Inh [6],%Inh [7],%Inh [8],%Inh [9],%Inh [10]
COc1cc2ncnc(Nc3ccc(OCc4ccccc4Br)c(Cl)c3)c2cc1OC.Cl [GI261590],0%,8%,14%,0%,3%,15%,7%,4%,17%,12%
O=C(c1ccc(-c2cc(-c3c[nH]nc3-c3ccccn3)ccn2)cc1)N1CCCC1 [GW792479],0%,56%,21%,1%,13%,36%,2%,9%,19%,5%
CN1c2ccc(-c3ccc(C(=O)NCCO)cc3)cc2-c2[nH]ncc2S1(=O)=O,0%,11%,27%,14%,14%,19%,22%,3%,0%,7%
c1ccc(-c2ccc3c(-c4ccnc(Nc5ccc6c(c5)OCCO6)n4)cnn3n2)cc1 [GW818941],0%,7%,18%,0%,21%,0%,12%,14%,17%,18%
Cl.c1ccc(Cn2ncc3cc(Nc4ncnc5ccccc45)ccc32)cc1 [GW273749],0%,28%,0%,0%,4%,0%,0%,7%,17%,0%
O=C(Nc1ccccc1F)NC1CCN(c2ccnc(Nc3ccc(F)cc3)n2)C1 (stereo not drawn) [GSK1379722],0%,0%,8%,0%,0%,0%,4%,5%,14%,11%
Fc1cccc(COc2ccc(Nc3ncnc4cc[nH]c34)cc2Cl)c1,23%,2%,15%,0%,18%,20%,7%,4%,1%,9%
Clc1ccc(-c2cc(-c3c[nH]nc3-c3ccccn3)ccn2)cc1 [GW681251],0%,0%,8%,0%,2%,0%,10%,0%,0%,7%
CN1CCC(n2cnc(-c3ccc(F)cc3)c2-c2ccnc(NC3CCNCC3)n2)CC1 [SB-229482],0%,0%,5%,18%,7%,5%,5%,0%,0%,0%
CC(=O)Nc1n[nH]c2ncc(-c3ccccc3)cc12 [SB-548492],0%,17%,0%,2%,8%,15%,29%,0%,32%,15%
Fc1ccc(Nc2nccc(-c3c(-c4ccc(Cl)cc4)nn4ncccc34)n2)cc1F [GW829058],0%,13%,3%,27%,12%,24%,15%,8%,9%,20%
FC(F)(F)c1cc(Nc2nccc(-c3c(-c4ccc(Cl)cc4)nn4ncccc34)n2)ccc1Cl [GW829351],0%,0%,0%,0%,4%,0%,0%,0%,3%,0%
COc1ccc(-c2oc3ncnc(N)c3c2-c2ccc(OC)cc2)cc1 [SB-589132],3%,70%,19%,0%,32%,0%,50%,0%,9%,0%
Cn1cc(-c2ccc3c(c2)CCN3C(=O)Cc2cccc(C(F)(F)F)c2)c2c(N)ncnc21 [GSK2606414],1%,3%,0%,0%,0%,0%,0%,4%,14%,15%
Fc1cccc(COc2ccc(Nc3ncnc4nn5ccccc5c34)cc2Cl)c1 [GW689066],0%,11%,12%,0%,0%,0%,9%,0%,0%,4%
O=C(NCCCN1CCCC1=O)c1cnc(NCc2cc(Cl)ccc2Cl)nc1NC1CCNCC1,0%,9%,2%,0%,0%,2%,0%,0%,0%,7%
OCCOCCn1ccc2ncnc(Nc3ccc(Oc4cccc(Cl)c4)c(Cl)c3)c21,0%,0%,1%,0%,0%,0%,0%,0%,0%,2%

Structure (SMILES),%Inh [1],%Inh [2],%Inh [3],%Inh [4],%Inh [5],%Inh [6],%Inh [7],%Inh [8],%Inh [9],%Inh [10]
COc1cc2c(Nc3cccc(NC(=O)c4ccccc4)c3)ncnc2cc1OCCCN1CCOCC1 [GSK223810],0%,7%,29%,6%,6%,0%,2%,3%,24%,4%
Cc1cc(N2CCC(NS(=O)(=O)c3ccc(F)cc3)CC2)nc(Nc2cccc(C#N)c2)n1.O=C(O)C(F)(F)F [GSK1653537],0%,1%,0%,0%,7%,0%,5%,6%,19%,15%
O=C(Nc1n[nH]c2nc(-c3ccco3)c(Br)cc12)c1ccc(CN2CCCC2)cc1.O=C(O)[C@H](O)[C@@H](O)C(=O)O [SB-742352],0%,3%,0%,0%,100%,0%,100%,0%,7%,6%
Clc1cc(Nc2ncnc3cc[nH]c23)ccc1OCc1ccccn1,3%,11%,12%,0%,24%,14%,27%,1%,0%,1%
CCc1nc(-c2cccc(C)c2)c(-c2ccnc(NC(=O)c3ccccc3)c2)s1,15%,0%,0%,4%,32%,28%,45%,12%,15%,14%
O=c1cc(N2CCOCC2)nc2n(Cc3cccc(Cl)c3)ccn12 [GSK2296823],7%,17%,14%,82%,20%,0%,19%,7%,17%,8%
CNc1nccc(-c2c(-c3ccc(F)cc3)ncn2C2CCN(C)CC2)n1 [SB-222903],0%,0%,0%,2%,1%,0%,0%,0%,0%,9%
CCn1c(-c2ccncc2)nc2cnccc21 [SB-735216],19%,23%,5%,99.1%,10%,0%,16%,0%,14%,0%
Cc1ccc(O)cc1Nc1cc(C(F)(F)F)nc2ccc(-c3ccncc3)cc12 [GW630823],0%,6%,17%,0%,5%,3%,5%,88%,68%,12%
NC(=O)c1sc(-n2cnc3ccccc32)cc1OCc1ccccc1F [GSK1024306],0%,2%,0%,5%,0%,0%,0%,0%,19%,0%
Nc1n[nH]c2nnc(-c3ccccc3)cc12 [SB-517389],13%,9%,4%,0%,14%,0%,0%,8%,15%,9%
CCc1nc(-c2cccc(N(C)S(=O)(=O)c3ccccc3)c2)c(-c2ccnc(Nc3ccc(N4CCN(C(C)=O)CC4)nc3)n2)s1 [GSK1645895],0%,29%,0%,14%,0%,0%,2%,5%,25%,7%
O=C(Nc1ccccc1)Nc1ccc(Oc2ccc3nccn3n2)cc1,0%,31%,25%,0%,0%,0%,0%,3%,23%,13%
Fc1cccc(COc2ccc(Nc3ncnc4sc(-c5ccc[nH]5)cc34)cc2Cl)c1 [GW707818],0%,0%,0%,18%,0%,0%,0%,0%,4%,1%
C[C@H]1CC[C@@H](C(=O)Nc2ccccc2)CN1c1cc(-c2ccc3c(N)n[nH]c3c2)nc(N)n1 [GSK2283293],10%,0%,11%,0%,3%,0%,15%,6%,23%,22%
Cn1ccc2ncnc(Oc3ccc(NC(=O)Nc4cccnc4)c(Cl)c3)c21,0%,0%,0%,4%,29%,11%,32%,7%,10%,9%
